High-throughput results as filed in PubChem BioAssay.
TRb-SRC2 inh = TRbeta-SRC2 interaction inhibition | P10828 | TRbeta-SRC2 peptide binding, fluorescence polarization; receptor liganded with 1 µM T3 | 280,000 tested, 0.065% active | Potency, µM (highest dose often 106 µM), for inactives: top-dose activity change, negative = inhibition, actives largely listed as inhibitors | AID 1469;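 note: potency is the fitted concentration of half-maximal effect; plate controls were bound peptide for no effect and peptide without receptor for full effect; nearly all actives have a fitted effect of over 50% in size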
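Compounds were added to 0.6 uM TRb ligand-binding domain and 20 nM Texas Red-labeled SRC2 peptide in Tris buffer containing 1 uM T3, incubated 5 hr at ambient temperature, then read by fluorescence polarization.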
CBFb-RUNX1 inh = CBF-beta/RUNX1 interaction disruption; 230,000 tested, under 10 active; AlphaScreen CBFb-His/RUNX1-biotin binding, biochemical; Q01196+Q13951; Potency, µM (top dose mostly 59.8 µM), inactives show at the highest dose activity, negative = inhibition, hits mostly inhibitors; note: % of control where 0% means no effect
Target sequence (Q01196 whole entry, looked up): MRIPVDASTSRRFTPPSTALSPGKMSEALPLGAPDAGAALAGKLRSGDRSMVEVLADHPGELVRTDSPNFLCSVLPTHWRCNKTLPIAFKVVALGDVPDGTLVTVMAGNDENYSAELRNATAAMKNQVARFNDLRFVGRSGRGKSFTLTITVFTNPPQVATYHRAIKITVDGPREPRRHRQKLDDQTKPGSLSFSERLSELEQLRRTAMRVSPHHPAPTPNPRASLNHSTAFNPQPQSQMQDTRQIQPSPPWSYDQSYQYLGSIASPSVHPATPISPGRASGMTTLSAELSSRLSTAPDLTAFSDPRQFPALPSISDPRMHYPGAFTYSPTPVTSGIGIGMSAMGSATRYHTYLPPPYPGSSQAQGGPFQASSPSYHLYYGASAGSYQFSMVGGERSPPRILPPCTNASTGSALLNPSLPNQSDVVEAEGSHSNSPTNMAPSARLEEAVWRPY
Target sequence (Q13951 whole entry, looked up): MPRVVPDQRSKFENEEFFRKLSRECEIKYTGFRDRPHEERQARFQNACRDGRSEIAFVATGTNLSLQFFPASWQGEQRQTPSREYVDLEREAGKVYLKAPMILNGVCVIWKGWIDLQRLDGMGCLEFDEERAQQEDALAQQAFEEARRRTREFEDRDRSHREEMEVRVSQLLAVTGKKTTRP
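AlphaScreen proximity signal reports loss of binding between His-tagged CBF-beta and biotin-labelled RUNX1, each at 30 nM. Proteins are pre-associated for 20 minutes, compounds added for 15 minutes, then beads for 90 minutes, all at ambient temperature.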
GoLoco inh red = inhibitors of human Gai1-RGS12 GoLoco interaction (red fluorophore). P63096. Gai1:RGS12 GoLoco peptide FP, rhodamine, 10 min. Potency, µM (doses to about 61.6 µM), inactives show at the highest dose activity, negative = inhibition, usual class: inhibitors. 230,000 tested, 0.44% active. AID 880; active = well fitted inhibition curve with a large enough effect, not every such curve was filed as active; inactive = no such curve, though single readings can be large or run the other way; note: potency is the fitted concentration of half-maximal effect; % is set by controls: 0 for no effect and ±100 for the full control effect; nearly all actives have a fitted effect of over 30% in size
TR SRC2 fluor cs = alters Texas Red total fluorescence, flagging assay interference; TRb/SRC2 Texas Red total fluorescence interference; AID 1479; Potency, µM (doses to about 106 µM), without a hit: top-dose fluorescence change, negative = quenching; 280,000 tested, 0.29% active; active = well fitted curve in either direction with a large enough effect; inconclusive = small, poorly fitted or top-dose-only effect; note: potency is the fitted concentration of half-maximal effect; % is set by controls: 0 for no effect and ±100 for the full control effect
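Human TRb ligand-binding domain at 0.6 uM with 20 nM Texas Red SRC2 peptide in Tris buffer containing 1 uM T3 and 5% DMSO, incubated with compound 5 h at ambient temperature. Total fluorescence (555/632 nm) calculated as parallel + 2 × perpendicular.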
Integrin act MD = activates integrin-mediated alleviation for muscular dystrophy | alpha7betagal myoblasts, beta-gal FDG fluorescence, 48 h | Potency, µM (titrated, usually from 38.3 µM), for the others: top-dose activation, usual class: activators | 350,000 tested, 0.064% active;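 note: potency is the fitted concentration of half-maximal effect; 100% = response of the positive control SU9516; nearly all actives have a fitted effect of over 60% in size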
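alpha7betagal+/- myoblasts (passage 13, 250/well) treated 48 h at 37C with compounds at 1:260 dilution of DMSO stock. Lysed, then beta-galactosidase activity read as FDG fluorescence (ex 480/em 540) after 30 min, with pre-read for autofluorescence.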
ERG Ets-DNA blk = blocks human ERG Ets domain binding to DNA | P11308 | fluorescence polarization, His-ERG Ets domain / labelled DNA | Potency, µM (top dose mostly 76.9 µM), for inactives: at the top dose FP activity, negative = inhibition, usual class: inhibitors | 370,000 tested, 0.028% active | AID 624246; active = well fitted inhibition curve with a large enough effect in the polarisation, with a control signal flat; inconclusive = small, poorly fitted or top-dose-only effect, or effect the other way, or a change in a side signal; inactive = no such curve, though single readings can be large or run the other way; the % refers to the polarisation;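 note: polarization taken with two DNA probes labelled with fluorescein and Texas red; potency is the fitted concentration of half-maximal effect; % of control where 0% means no effect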
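His-tagged ERG Ets domain (1 uM in the protein solution; 300mM KCl, 50mM Tris-HCl, 1mM EDTA, 1mM DTT, pH 7.5) received compound, then a probe mix of 5 nM fluorescein-DNA and 100nM Texas-615-DNA. Fluorescence polarization was read for both dyes.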
Active calls of the source: *; ? = inconclusive; / = no result shown; ! = repeats disagree; [ ] = another dose, or the depositor's remark. Hits are enriched below; roughly 0.45% of the tested compounds scored in any of these assays. Unless noted, calls come from the whole dose curve; as a rule, active = well fitted curve in the direction sought with a large enough effect; inconclusive = small, poorly fitted or top-dose-only effect, or another doubt; inactive = no such curve, though single readings can be large; an effect the other way counts as inactive or inconclusive.

SMILES | TRb-SRC2 inh | CBFb-RUNX1 inh | GoLoco inh red | TR SRC2 fluor cs | Integrin act MD | ERG Ets-DNA blk
CCCCCCNC(=O)N[C@H](Cc1ccc(O)cc1)C(=O)NCCC[C@H]1CN2C(=NC[C@H]2CCC)N1CC1CCC1 | -3% | 10% | 14µM* | -4% | / | /
c1ccc(N2CC3(CCNCC3)C2)cc1 | / | / | 2% | / | / | /
C[N+]1(C)CCCCC1 | -2%[201 µM] | / | / | 2%[201 µM] | / | /
O=C(O)c1cc[c]([Hg][S]c2ncnc3nc[nH]c23)cc1 | / | / | 0.63µM* | / | / | /
CCC1(CCCC(=O)c2ccc(F)cc2)C(=O)NC(=S)NC1=O | 6% | 4% | 2µM* | -1% | -2% | 2%
CCC(C)(C)c1ccc(O)cc1 | 0%[201 µM] | 5%[21.7 µM] | 8.9µM*! | -3%[201 µM] | / | -10%
Cc1[nH]n(-c2ccccc2)c(=O)c1C(c1ccc([N+](=O)[O-])cc1)c1c(C)[nH]n(-c2ccccc2)c1=O | 0%[53 µM] | 4% | -8% | 0.35µM*[quencher] | 1% | -12%
O=C(CCN1CC2CCC(CC2)C1)c1cccs1 | / | / | 4%[14.2 µM] | / | -52% | 12%
CN/C(=N/[N+](=O)[O-])NCC1CCOC1 (stereo unspecified) | 2%[201 µM] | / | / | -5%[201 µM] | / | /
C[N+]1(C)C2CCC1CC(OC(=O)c1ccccc1)C2 (stereo unspecified) | 4% | 7% | 4µM* | -7% | -24% | -1%
O=S(=O)(O)C(F)(F)C(F)(F)C(F)(F)C(F)(F)C(F)(F)C(F)(F)F | -3%[201 µM] | / | / | -3%[201 µM] | / | /
COC[C@H]1OC(=O)c2coc3c2[C@@]1(C)C1=C(C3=O)C2CCC(=O)[C@@]2(C)C[C@H]1OC(C)=O (stereo partly specified) | 35µM* | -17% | -7% | 45µM*![fluorescent] | / | /
CCCN(CC)CC1COC2(CCC(C(C)(C)C)CC2)O1 (stereo unspecified) | 2%[201 µM] | / | / | 0%[201 µM] | / | /
CC(C)(C)OOC(C)(C)CCC(C)(C)OOC(C)(C)C | 6%[201 µM] | / | / | -4%[201 µM] | / | /
Nc1nc2c(ncn2[C@@H]2O[C@H](CO)[C@@H](O)[C@@H]2O)c(=[SH+])[nH]1.O=[N+]([O-])c1ccc(O)[c]([Hg])c1 | / | / | 0.11µM* | / | / | /
CN(C)c1ccc(NC(=O)Oc2ccccc2)cc1 | 45µM* | -20% | -8% | ? | 0% | 2%
OC(Cn1cncn1)(c1ccc(F)cc1)c1ccccc1F (stereo unspecified) | 4%[201 µM] | / | / | 1%[201 µM] | / | /
COc1ccc(Cl)cc1NC(=O)c1sc2nc3c(cc2c1N)N1CCC3CC1 | 6% | / | / | -3% | / | -2%
Cc1cc2c(C(F)(F)F)cc(=O)oc2c2c1NCCC2 | -10% | 8% | 2% | -1% | -17% | /
CCCCCCNC(=O)N[C@@H](Cc1ccc(O)cc1)C(=O)NCCC[C@H]1CN2C(=NC[C@H]2C)N1CC1CCC1 | -1% | 1% | -34% | -2% | -1% | 11%
Nc1ccc2ccc3cccc[n+]3c2c1 | / | / | / | / | -18% | -13%
CC1CN1P(=O)(Oc1ccc2ccccc2c1)N1CC1C (stereo unspecified) | / | / | / | / | 16% | 4%
C[N+]1(C)[C@@H]2CC[C@H]1CC(OC(=O)C(CO)c1ccccc1)C2 (stereo partly specified) | 3% | -5% | 1% | 0% | / | ?
Cc1cccc(-n2c(O)c(/C=C3/C(c4ccccc4)=Nc4ccccc43)c(=O)[nH]c2=O)c1 | -6% | 10% | 89% | -1% | -25% | 13%
CN(C)c1ccc(NC(=O)c2sc3nc4c(cc3c2N)N2CCC4CC2)cc1 | -8% | / | / | 14µM*[quencher] | / | 9%
SMILES | TRb-SRC2 inh | CBFb-RUNX1 inh | GoLoco inh red | TR SRC2 fluor cs | Integrin act MD | ERG Ets-DNA blk
Cc1cc2ccccc2n1CCNC(=O)Cc1ccccc1 | -8% | 4% | 7% | -3% | 15% | 35µM*
CCOP(=S)(OCC)SCCl | 0%[201 µM] | / | / | -2%[201 µM] | / | /
CCC(C)(c1ccc(O)cc1)c1ccc(O)cc1 | 1%[201 µM] | / | / | -1%[201 µM] | / | /
COC(=O)c1ccccc1S(=O)(=O)NC(=O)N(C)c1nc(C)nc(OC)n1 | 2%[201 µM] | / | / | -1%[201 µM] | / | /
CCC[CH2][Sn]1([CH2]CCC)[O]C(=O)C=CC(=O)[O]1 | -8%[201 µM] | / | / | -4%[201 µM] | / | /
O=[N+]([O-])c1ccc(NCc2ccccc2)c2nonc12 | -4% | 4% | 3.2µM* | 2% | -44% | 6.3µM*
ClC1=C(Cl)C(Cl)(C2(Cl)C(Cl)=C(Cl)C(Cl)=C2Cl)C(Cl)=C1Cl | ? | / | / | 32µM*[quencher] | / | /
CCOCCOC(C)=O | 1% | 5%[21.7 µM] | 28µM* | -2% | / | /
C[n+]1ccc(-c2ccncc2)cc1 | -9% | 3% | 10µM* | 0% | -2% | -5%
COC[C@H]1OC(=O)c2coc3c2[C@@]1(C)C1=C(C3=O)[C@H]2CCC(=O)[C@@]2(C)C[C@H]1OC(C)=O | -23% | 21%[21.7 µM] | -1% | 24% | / | /
Clc1ccc(C2(Cn3cncn3)CC(Br)CO2)c(Cl)c1 (stereo unspecified) | 3%[201 µM] | / | / | 0%[201 µM] | / | /
C[C@@H]1NCCc2cc(O)c(O)cc21 | -5%[53 µM] | -16%[21.7 µM] | 3.5µM* | -1%[53 µM] | / | -1%
CC(=O)Nc1cc([As](=O)(O)O)ccc1O | 0% | 2% | 12% | -1% | / | -4%
O=C/C(Cl)=C(/Cl)C(=O)O | -4%[201 µM] | / | / | 1%[201 µM] | / | /
O=C1C(Cl)=C(Cl)C(=O)C(Cl)=C1Cl | -3% | ? | 0.22µM* | -10% | / | /
CN(C)[C@@H]1C(=O)C(C(N)=O)=C(O)[C@@]2(O)C(=O)C3=C(O)c4c(O)ccc(Cl)c4[C@@](C)(O)C3C[C@@H]12 (stereo partly specified) | 8% | -3% | -1% | 40µM*[quencher] | / | -12%
O=C(Cc1ccccc1)Oc1ccc(N2C(=O)C3CCCCC3C2=O)cc1 (stereo unspecified) | -5% | 0% | -11% | -4% | -5% | 2%
O=P(OCC(Br)CBr)(OCC(Br)CBr)OCC(Br)CBr (stereo unspecified) | -6%[201 µM] | / | / | 2%[201 µM] | / | /
O=C(Cn1nc(-c2ccc(Cl)cc2)ccc1=O)N1CCC2(CC1)OCCO2 | 1% | -2% | -3% | -4% | 11µM* | 3%
O=C(NC(=O)c1c(F)cccc1F)Nc1cc(Cl)c(OC(F)(F)C(F)C(F)(F)F)c(Cl)c1F (stereo unspecified) | 2%[201 µM] | / | / | -2%[201 µM] | / | /
